# Most compounds without a hit are left out; they make up all but 27% or so of the library.
# CYP2C9 inh = human CYP2C9 inhibition; AID 777; inhibition, % at 5 µM; hit rate 20% among 96,000; P11712; CYP2C9 Supersomes, luciferin-H conversion, luminescence;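 active = blocking of liver enzyme CYP2C9 beyond about 50% at 5 µM, limit read from the data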
# CYP2C19 act = cytochrome P450 2C19 (human) activation; 96,000 tested, under 10 active; AID 1025; recombinant CYP2C19, luciferin-H EGE luminescence; stronger effect = higher value; 0 = fully inhibited enzyme, 1 = untreated enzyme; activation factor at 5 µM;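 active = activation factor of at least 2 at 5 µM in the primary screen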;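 note: 0 = wells with 2.5 mM tranylcypromine and 1 = vehicle-only wells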
# Target sequence (P33261 whole entry, looked up): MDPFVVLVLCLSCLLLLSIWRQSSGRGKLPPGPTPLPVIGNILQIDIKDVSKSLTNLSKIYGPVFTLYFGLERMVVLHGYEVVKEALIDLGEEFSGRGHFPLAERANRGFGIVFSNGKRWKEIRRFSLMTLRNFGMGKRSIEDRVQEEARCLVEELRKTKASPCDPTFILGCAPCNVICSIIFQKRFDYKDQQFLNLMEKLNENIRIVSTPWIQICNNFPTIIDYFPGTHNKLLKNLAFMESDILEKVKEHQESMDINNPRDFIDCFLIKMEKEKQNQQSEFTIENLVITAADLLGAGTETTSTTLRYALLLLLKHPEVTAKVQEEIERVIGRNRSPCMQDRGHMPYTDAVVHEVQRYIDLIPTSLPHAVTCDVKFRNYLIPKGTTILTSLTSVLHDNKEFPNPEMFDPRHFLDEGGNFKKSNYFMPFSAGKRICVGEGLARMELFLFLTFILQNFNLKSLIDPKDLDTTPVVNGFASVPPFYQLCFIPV
# sEH inhibitor = soluble epoxide hydrolase (human) inhibition; P34913; recombinant human sEH enzymatic activity assay; inhibition, % at 2 µM; hit rate 0.34% among 91,000; in the data active = inhibition above about 80%
# CYP2C9 activ = CYP2C9 (human) activation; P11712; recombinant CYP2C9, luciferin-H conversion, luminescence; stronger effect = higher value; factor 1 = untreated enzyme, 0 = blocked; activation factor at 5 µM; hit rate 1.4% among 96,000; AID 1024;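 active = activation factor of 2 or more for CYP2C9 at a 5 µM dose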;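 note: 0 = sulfaphenazole-blocked wells and 1 = vehicle-only wells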
# sEH act = increases human soluble epoxide hydrolase activity; purified human sEH enzymatic activity, activator screen; activation, % at 2 µM; hit rate 0.04% among 91,000; AID 717; in the data active = activation above about 37%
# CYP2C19 inh = blocks human cytochrome P450 2C19. P33261. CYP2C19 Supersomes, luciferin-H EGE luminescence, 30 min. hit rate 21% among 96,000. AID 778. inhibition, % at 5 µM;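 active = CYP2C19 inhibition above a set limit at 5 µM in the primary screen, cut at about 50% in these data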;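 note: plate controls were negative control wells for no effect and 2.5 mM tranylcypromine positive control for full effect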
# * = called active by the depositor; nt = no result given.
SMILES,CYP2C9 inh,CYP2C19 act,sEH inhibitor,CYP2C9 activ,sEH act,CYP2C19 inh
CC1=C(CC(=O)c2ccc(Cl)cc2)C(=O)c2ccccc2C1=O,44,0.5,-3,0.6,6,51*
C/C=C/Cn1c(SCCCc2ccccc2)nc2c1c(=O)[nH]c(=O)n2C,77*,0.4,2,0.2,-3,58*
Cc1cc(C(=O)CN2C(=O)c3cccc(N)c3C2=O)c(C)n1Cc1cccs1,-138,0.1,-13,2.4*,14,91*
CC(CCc1ccccc1)NC(=O)c1cccs1 (stereo unspecified),72*,0.4,11,0.3,-9,57*
CCc1cc2cccc(C)c2nc1SCC(=O)N1CCN(C(=O)c2ccco2)CC1,57*,0.6,nt,0.4,nt,42
O=Cc1cn(CC(=O)N2CCCc3ccccc32)c2ccccc12,nt,nt,9,nt,-9,nt
COc1ccc(CC(=O)N2CCN(c3ccccn3)CC2)cc1,nt,nt,-2,nt,7,nt
CC(=O)Nc1nonc1-c1nc2ccccc2n1CCC#N,10,1,-6,0.9,6,-4
Cc1nnc(SCC(=O)Nc2ccc3c(c2)OCO3)o1,-10,1,-8,1.1,9,1
CCOc1ccccc1N1CC(C(=O)N2CCc3ccccc3C2)CC1=O (stereo unspecified),6,0.7,-7,0.9,10,30
CSc1n[nH]c(NCc2cccs2)n1,-8,1.1,-11,1.1,12,-9
CC12CCC(C(=O)Nc3ncc([N+](=O)[O-])s3)(OC1=O)C2(C)C (stereo unspecified),-6,1.2,2,1.1,-3,-19
CC(C)CCNC(=O)C1CC(c2cccc([N+](=O)[O-])c2)=NO1 (stereo unspecified),-43,0.8,11,1.4,-10,23
CC(C)CNc1nnnc2c1sc1nc(N3CCOCC3)c3c(c12)CC(C)(C)SC3,81*,0.7,4,0.2,0,34
Cc1ccc2[nH]c3c(N4CCCCCC4)ncnc3c2c1,36,0.6,12,0.6,-12,39
COc1ccc(CNC(=O)CS(=O)Cc2nc(-c3ccccc3C)oc2C)cc1 (stereo unspecified),75*,0.1,nt,0.2,nt,91*
Cc1cc(C)n(-c2nc3ccccc3c(=O)n2OCC(=O)OCc2ccccc2)n1,18,0.9,-17,0.8,17,6
COc1ccc(C(=O)N2CCN(c3ccc(C)cc3C)CC2)cc1OC,23,0.9,nt,0.8,nt,8
Cc1n[nH]c(C)c1S(=O)(=O)N(CC(=O)Nc1ccc2c(c1)OCCO2)c1ccc(C(C)C)cc1,68*,0.6,12,0.3,-10,44
CCc1nc(C)cn1S(=O)(=O)c1cc(C)c(OC)c(C)c1C,-5,0.4,-2,1,4,62*
COc1ccc(CCNC(=S)NC(=O)c2ccccc2)cc1OC,28,0.4,-3,0.7,1,61*
Cc1ccc(-n2c(Cn3nc(C(F)(F)F)cc3C)n[nH]c2=S)cc1,-10,0.9,10,1.1,-8,8
COC(=O)c1ccc(CSc2nc3c(c(=O)n2-c2ccccc2)SCC3)o1,86*,0.5,nt,0.1,nt,48
CC1Sc2ccccc2N(CC(=O)N(C(C)C)C(C)C)C1=O (stereo unspecified),-5,0.7,-2,1.1,4,26
COc1ccc(CCN2CC(C(=O)NCc3ccco3)CC2=O)cc1OC (stereo unspecified),9,0.9,-2,0.9,1,10
SMILES,CYP2C9 inh,CYP2C19 act,sEH inhibitor,CYP2C9 activ,sEH act,CYP2C19 inh
O=C(COc1ccc(Cl)cc1)Nc1ccc(C(=O)NCc2cccnc2)cc1,23,0.8,12,0.8,-10,18
COC(=O)C1=C(C)NC(C)=C(C(=O)OC)C1c1ccccn1,83*,0.8,6,0.2,-7,22
COc1ccc(OC)c2[nH]c(=O)c(CCNC(=O)c3ccc(Br)o3)cc12,-58,0.2,6,1.6,-2,77*
COc1cc(C(=O)NCCC2=CCCCC2)cc(OC)c1OC,32,0.2,nt,0.7,nt,75*
O=c1oc2ccccc2c2c1nc(C(F)(F)F)n2-c1ccccc1,27,0.9,-14,0.7,14,10
CN1C(=O)N(C)C2C1N(CN1CCCCC1)C(=O)N2CN1CCCCC1 (stereo unspecified),-1,1.1,9,1,-10,-14
O=C(CC1Nc2ccccc2NC1=O)NC1CCCCC1 (stereo unspecified),-122,0.9,10,2.2*,-9,11

# Screening results: PubChem BioAssay, several laboratories
